Inconclusive results are not listed. Calls of active or inactive are those of the source. Unless noted, calls follow the shape of the dose curve; as a rule, active = well fitted inhibition curve with a large enough effect; inconclusive = small, poorly fitted or top-dose-only effect; inactive = flat fitted curve, though single readings scatter.
Tests used:
AS120 = test: qHTS profiling for inhibitors of Plasmodium falciparum proliferation (AID 504749); also: nearly all actives have a fitted effect of over 60% in size; also: potency is read from the fitted curve at half-maximal effect;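 as to activity, negative = inhibition: 0% = DMSO vehicle and full inhibition = artemisinin control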; conditions: P. falciparum in erythrocytes, SYBR Green DNA, 72 h; series mostly up to 28.7 µM
How it was run: (§1)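 P. falciparum-infected erythrocytes (0.3% parasitemia, 2.5% hematocrit final) were exposed to compounds for 72 h at 37 C in 5% CO2, then lysed with SYBR Green buffer overnight at room temperature; parasite DNA fluorescence was normalized to artemisinin and DMSO controls.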

CP191 = test: as above; conditions: P. falciparum in erythrocytes, SYBR Green DNA, 72 h; series mostly up to 28.7 µM
How it was run: as §1

CP217 = test: as above; conditions: P. falciparum in erythrocytes, SYBR Green DNA, 72 h; series mostly up to 28.7 µM
How it was run: as §1

CP252 = test: as above; conditions: P. falciparum in erythrocytes, SYBR Green DNA, 72 h; series mostly up to 12.8 µM
How it was run: as §1

CP256 = test: as above; conditions: P. falciparum in erythrocytes, SYBR Green DNA, 72 h; series mostly up to 28.7 µM
How it was run: as §1

CP286 = test: as above; conditions: P. falciparum in erythrocytes, SYBR Green DNA, 72 h; series mostly up to 28.7 µM
How it was run: as §1

CP297 = test: as above; conditions: P. falciparum in erythrocytes, SYBR Green DNA, 72 h; series mostly up to 28.7 µM
How it was run: as §1

Dd2 = test: as above; conditions: P. falciparum in erythrocytes, SYBR Green DNA, 72 h; series mostly up to 28.7 µM
How it was run: as §1

HB3 = test: as above; conditions: P. falciparum in erythrocytes, SYBR Green DNA, 72 h; series mostly up to 28.7 µM
How it was run: as §1

N140 = test: as above; conditions: P. falciparum in erythrocytes, SYBR Green DNA, 72 h; series mostly up to 28.7 µM
How it was run: as §1

PAD = test: as above; conditions: P. falciparum in erythrocytes, SYBR Green DNA, 72 h; series mostly up to 28.7 µM
How it was run: as §1

PC15 = test: as above; conditions: P. falciparum in erythrocytes, SYBR Green DNA, 72 h; series mostly up to 28.7 µM
How it was run: as §1

SC27B = test: as above; conditions: P. falciparum in erythrocytes, SYBR Green DNA, 72 h; series mostly up to 28.7 µM
How it was run: as §1

TAB113 = test: as above; conditions: P. falciparum in erythrocytes, SYBR Green DNA, 72 h; series mostly up to 28.7 µM
How it was run: as §1

[1] = S16 Schwann cell PMP22 intronic element beta-lactamase assay (AID 624044; calls by dose curve;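 also: 0% = DMSO and -100% = potassium clavulanate positive control; nearly all actives have a fitted effect of over 15% in size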); conditions: S16 rat Schwann cells, PMP22 element beta-lactamase FRET, 24 h; ratio activity, negative = inhibition: at 38.3 µM (top of the series) unless noted
How it was run: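 Rat S16 Schwann cells with beta-Lac driven by a PMP22 intronic element, compound-treated 24 h at 37 °C. LiveBLAzer FRET B/G read: 460 nm normalized to potassium clavulanate vs DMSO; 535 nm FRET as viability; concentration-effect curves classified.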

CP194 = test: qHTS profiling for inhibitors of Plasmodium falciparum proliferation (AID 504749); also: nearly all actives have a fitted effect of over 60% in size; also: potency is read from the fitted curve at half-maximal effect;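 as to activity, negative = inhibition: 0% = DMSO vehicle and full inhibition = artemisinin control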; conditions: P. falciparum in erythrocytes, SYBR Green DNA, 72 h; series mostly up to 28.7 µM
How it was run: as §1

CP266 = test: as above; conditions: P. falciparum in erythrocytes, SYBR Green DNA, 72 h; series mostly up to 12.8 µM
How it was run: as §1

CP315 = test: as above; conditions: P. falciparum in erythrocytes, SYBR Green DNA, 72 h; series mostly up to 28.7 µM
How it was run: as §1

CP325 = test: as above; conditions: P. falciparum in erythrocytes, SYBR Green DNA, 72 h; series mostly up to 28.7 µM
How it was run: as §1

GB4 = test: as above; conditions: P. falciparum in erythrocytes, SYBR Green DNA, 72 h; series mostly up to 28.7 µM
How it was run: as §1

C[C@]12CC[C@H](O)CC1=CCC1C2CC[C@]2(C)C(=O)CC[C@@H]12 (some centres not stated)
inactive: Potency (AS120) | Potency (CP191) | Potency (CP217) | Potency (CP252) | Potency (CP256) | Potency (CP286) | Potency (Dd2) | Potency (HB3) | Potency (N140) | Potency (PAD) | Potency (PC15) | Potency (SC27B) | Potency (TAB113)
active: Potency (CP297) 19 µM

CCNC[C@H](O)c1cccc(O)c1
inactive: Potency [1] | Potency (AS120) | Potency (CP191) | Potency (CP194) | Potency (CP217) | Potency (CP252) | Potency (CP256) | Potency (CP266) | Potency (CP286) | Potency (CP315) | Potency (CP325) | Potency (Dd2) | Potency (GB4) | Potency (HB3) | Potency (N140) | Potency (PAD) | Potency (PC15) | Potency (SC27B) | Potency (TAB113)

C[N+]1([O-])[C@@H]2CC(OC(=O)[C@@H](CO)c3ccccc3)C[C@@H]1[C@H]1O[C@H]12 (some centres not stated)
inactive: Potency [1] | Potency (AS120) | Potency (CP191) | Potency (CP194) | Potency (CP217) | Potency (CP252) | Potency (CP256) | Potency (CP266) | Potency (CP286) | Potency (CP297) | Potency (CP315) | Potency (CP325) | Potency (Dd2) | Potency (GB4) | Potency (HB3) | Potency (N140) | Potency (PAD) | Potency (PC15) | Potency (SC27B) | Potency (TAB113)

ClC1=C(Cl)C2(Cl)C3C4CC(C5OC45)C3C1(Cl)C2(Cl)Cl (configuration not stated)
inactive: Potency [1] | Potency (AS120) | Potency (CP191) | Potency (CP194) | Potency (CP217) | Potency (CP252) | Potency (CP256) | Potency (CP266) | Potency (CP315) | Potency (CP325) | Potency (Dd2) | Potency (GB4) | Potency (HB3) | Potency (N140) | Potency (PAD) | Potency (PC15) | Potency (SC27B)

CC(C)c1c(CN(C)[C@@H](C)Cc2ccccc2)n(C)n(-c2ccccc2)c1=O
active: ratio activity, negative = inhibition [1] -8.16% [at 17.1 µM]
inactive: Potency (AS120) | Potency (CP191) | Potency (CP194) | Potency (CP217) | Potency (CP252) | Potency (CP256) | Potency (CP266) | Potency (CP286) | Potency (CP297) | Potency (CP315) | Potency (CP325) | Potency (Dd2) | Potency (GB4) | Potency (HB3) | Potency (N140) | Potency (PAD) | Potency (PC15) | Potency (SC27B) | Potency (TAB113)

C[C@@]12CC[C@H]3[C@@H](CC[C@@H]4C[C@H]5S[C@H]5C[C@]43C)[C@H]1CC[C@H]2O
inactive: Potency [1] | Potency (AS120) | Potency (CP191) | Potency (CP194) | Potency (CP217) | Potency (CP252) | Potency (CP256) | Potency (CP266) | Potency (CP286) | Potency (CP297) | Potency (CP315) | Potency (CP325) | Potency (Dd2) | Potency (GB4) | Potency (HB3) | Potency (N140) | Potency (PAD) | Potency (PC15) | Potency (SC27B) | Potency (TAB113)

C[C@H](N)[C@@H](O)c1ccccc1
inactive: Potency [1] | Potency (AS120) | Potency (CP191) | Potency (CP194) | Potency (CP217) | Potency (CP252) | Potency (CP256) | Potency (CP266) | Potency (CP286) | Potency (CP297) | Potency (CP315) | Potency (CP325) | Potency (Dd2) | Potency (GB4) | Potency (HB3) | Potency (N140) | Potency (PAD) | Potency (PC15) | Potency (SC27B) | Potency (TAB113)

CC(=O)O[C@H]1CC[C@@]2(C)C(=CC[C@@H]3[C@H]2CC[C@]2(C)C(=O)CC[C@H]32)C1
inactive: Potency [1] | Potency (AS120) | Potency (CP191) | Potency (CP194) | Potency (CP217) | Potency (CP252) | Potency (CP256) | Potency (CP266) | Potency (CP286) | Potency (CP297) | Potency (CP315) | Potency (CP325) | Potency (Dd2) | Potency (GB4) | Potency (HB3) | Potency (N140) | Potency (PAD) | Potency (PC15) | Potency (SC27B) | Potency (TAB113)

C[C@H]1CN(C2CCC(C#N)(c3ccc(F)cc3)CC2)CC[C@@]1(C(=O)O)c1ccccc1 (some centres not stated)
inactive: Potency [1] | Potency (AS120) | Potency (CP191) | Potency (CP194) | Potency (CP217) | Potency (CP252) | Potency (CP256) | Potency (CP266) | Potency (CP286) | Potency (CP297) | Potency (CP315) | Potency (CP325) | Potency (Dd2) | Potency (GB4) | Potency (HB3) | Potency (N140) | Potency (PAD) | Potency (PC15) | Potency (SC27B) | Potency (TAB113)

CC[C@@H]1[C@@H]2C[C@H]3[C@H]4N(C)c5ccccc5[C@@]45C[C@@H]([C@@H]2[C@@H]5O)N3[C@H]1O
inactive: Potency [1] | Potency (CP191) | Potency (CP194) | Potency (CP217) | Potency (CP252) | Potency (CP256) | Potency (CP266) | Potency (CP286) | Potency (CP297) | Potency (CP315) | Potency (CP325) | Potency (Dd2) | Potency (GB4) | Potency (HB3) | Potency (N140) | Potency (SC27B) | Potency (TAB113)

— PubChem BioAssay (NCATS)
